Screening data (PubChem BioAssay)
Shown are actives, neighbours in structure and some others; about 2.5% of the full set was active somewhere.
Cruzain Triton: qHTS Assay for Promiscuous and Specific Inhibitors of Cruzain (with detergent) | Cruzipain (Trypanosoma cruzi), P25779 | purified cruzain, Z-FR-AMC fluorescence, 0.01% Triton | Potency, µM, for the others: max response, negative = inhibition, hits mostly inhibitors | actives 0.43% (n = 200,000) | AID 1478, 2009;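 note: plate controls were neutral wells for no effect and buffer without enzyme for full effect; nearly all actives have a fitted effect of over 40% in size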
Target sequence (P25779 123-467 limits assumed): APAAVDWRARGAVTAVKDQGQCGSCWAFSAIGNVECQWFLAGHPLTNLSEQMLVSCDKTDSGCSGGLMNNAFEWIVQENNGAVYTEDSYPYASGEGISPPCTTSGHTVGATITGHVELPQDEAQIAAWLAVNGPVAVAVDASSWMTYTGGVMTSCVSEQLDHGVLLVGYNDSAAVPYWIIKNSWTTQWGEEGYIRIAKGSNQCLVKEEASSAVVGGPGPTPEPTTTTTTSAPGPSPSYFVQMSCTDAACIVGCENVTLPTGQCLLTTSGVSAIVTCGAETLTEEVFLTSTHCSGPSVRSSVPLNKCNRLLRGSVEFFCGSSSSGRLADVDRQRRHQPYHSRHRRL
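Cruzain (1.5 nM) preincubated 15 min at RT with compound in 100 mM sodium acetate pH 5.5, 5 mM DTT, 0.01% Triton X-100. Reaction started with 2 uM Z-FR-AMC; AMC fluorescence (ex 360/em 450 nm) change over 60 s gave rate.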
Cruzain inh noDet: qHTS Assay for Promiscuous and Specific Inhibitors of Cruzain (without detergent); Cruzipain (Trypanosoma cruzi), P25779; purified cruzain, Z-FR-AMC fluorescence, no detergent; Potency, µM, without a hit: max response, negative = inhibition, actives largely listed as inhibitors; AID 1476, 2009; actives 2.3% (n = 200,000);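 note: plate controls were enzyme without inhibitor for no effect and buffer without enzyme for full effect; nearly all actives have a fitted effect of over 40% in size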
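Detergent-free condition (0.00005% Triton X-100) in acetate buffer pH 5.5 with DTT. 1.5 nM enzyme and compound were pre-mixed 15 min, then 2 uM Z-FR-AMC substrate added; reaction progress from fluorescence change between first and third reads (60 s).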
* marks the source's active call; other numbers are inactive results; ! = a repeat was not active. Calls come from the whole dose curve; as a rule, active = well fitted curve in the direction sought with a large enough effect; inconclusive = small, poorly fitted or top-dose-only effect, or another doubt; inactive = no such curve, though single readings can be large; an effect the other way counts as inactive or inconclusive. Potency is the fitted concentration of half-maximal effect.

`Cc1cc(-c2csc(N)n2)c(C)n1CCC(C)C` gave Cruzain Triton 2.6% and Cruzain inh noDet 25.1µM*.
COc1ccccc1NC(=O)C(Cc1ccccc1)NS(=O)(=O)c1ccc2c(c1)c(=O)n(C)c(=O)n2C (configuration not stated) was read as Cruzain Triton -0.8% and Cruzain inh noDet -3.1%.
Screening O=C(OCC1CCCO1)c1ccc2c(c1)N(Cc1ccccc1)C(=O)c1ccccc1S2(=O)=O (configuration not stated) returned Cruzain Triton -2.6% and Cruzain inh noDet 0.6%.
CCOc1ccc(N2C(=O)c3[nH]nc(-c4ccc(OC)cc4)c3C2c2cccs2)cc1 (configuration not stated) was read as Cruzain Triton -9.3% and Cruzain inh noDet inconclusive.
CCOc1ccc(-c2nnc(SCC(=O)Nc3cc(C)ccc3OC)o2)cc1 was read as Cruzain Triton 31.6µM* and Cruzain inh noDet inconclusive.
Screening Cc1cccc(C)c1NC(=O)COC(=O)c1c2c(nc3ccccc13)/C(=C\c1ccc3c(c1)OCO3)CCC2 returned Cruzain Triton -0.9% and Cruzain inh noDet 7.94µM*.
For COc1ccc(CC(=O)N2CCc3cc(OC)c(OC)cc3C2COc2ccc(OC)cc2)cc1 (configuration not stated) the results were Cruzain Triton -0.5% and Cruzain inh noDet inconclusive.
Screening CCCCN(CCCC)CCNC(=O)Cn1nc(C)n2c(cc3sccc32)c1=O returned Cruzain Triton -0.6% and Cruzain inh noDet -9.1%.
For Cc1nn(-c2ccccc2)c(Cl)c1/C=N/Nc1ccc(Cl)c(C(=O)O)c1 the results were Cruzain Triton -10.0% and Cruzain inh noDet -5.3%.
Screening O=C(Nc1ccc2c(c1)OCO2)c1ccc(N2CCCC2)c([N+](=O)[O-])c1 returned Cruzain Triton -10.1% and Cruzain inh noDet 25.1µM*.
Screening COc1ccc(S(=O)(=O)Nc2ccc(F)cc2)cc1N(C)S(=O)(=O)c1ccc(Cl)cc1 returned Cruzain Triton -3.4% and Cruzain inh noDet 20µM*.
COc1cccc(-n2c(SCC(=O)c3ccccc3)nc3c([nH]c4ccccc43)c2=O)c1 was read as Cruzain Triton 2.8% and Cruzain inh noDet 2.0%.
`Clc1ccc2nc(Nc3ccccc3Cl)nc(-c3ccccc3)c2c1` gave Cruzain Triton 0.2% and Cruzain inh noDet 11.0%.
`Cc1cc(=O)n2[nH]c(N)c(N=Nc3ccccc3)c2n1` gave Cruzain Triton -6.0% and Cruzain inh noDet -4.7%.
`CC(=O)c1ccc(N2CCN(C(=O)C3CCN(S(=O)(=O)c4c(C)noc4/C=C/c4ccccc4F)CC3)CC2)cc1` gave Cruzain Triton -3.8% and Cruzain inh noDet -11.9%.
Screening Cc1nnc(NC(=O)CSc2nc3ccccc3o2)s1 returned Cruzain Triton 1.6% and Cruzain inh noDet -12.8%.
Screening O=C(N=Nc1c(O)n(Cc2ccccc2)c2ccccc12)c1cc2ccccc2cc1O returned Cruzain Triton -7.9% and Cruzain inh noDet 7.94µM*.
COc1ccc(CCNC(=O)CCCCn2c(=O)c3ccccc3n(Cc3ccc(Cl)cc3)c2=O)cc1OC was read as Cruzain Triton -4.2% and Cruzain inh noDet inconclusive.
Screening CC12CCC(C(=O)N(CSC(=S)N/N=C\c3ccccc3Cl)C1=O)C2(C)C (configuration not stated) returned Cruzain Triton 2.8% and Cruzain inh noDet 15.8µM*.
`CCc1nnc(NC(=O)c2ccc(-c3ccc(Cl)cc3)o2)s1` gave Cruzain Triton 2.8% and Cruzain inh noDet 15.8µM*.
`COc1cc(/C=N/O)cc(Cl)c1OC` gave Cruzain Triton -3.2% and Cruzain inh noDet -2.5%.
For COc1ccccc1OCCCSc1nc(-c2ccc(C(C)(C)C)cc2)nc2cc(=O)[nH]n12 the results were Cruzain Triton -21.4% and Cruzain inh noDet -19.4%.
`O=C(N=Nc1c(O)n(Cc2ccccc2)c2ccccc12)c1ccc(O)cc1` gave Cruzain Triton -2.7% and Cruzain inh noDet inconclusive.
For O=C(COC(=O)CNC(=O)C1CCCCC1)Nc1ccc(Cl)cn1 the results were Cruzain Triton 6.31µM* and Cruzain inh noDet 6.31µM*.
For COc1ccccc1CNc1ncnc2ccc(-c3cccnc3)cc12 the results were Cruzain Triton -9.3% and Cruzain inh noDet -9.7%.
Screening Cc1ccc(CNc2ncnc3c2cnn3-c2ccccc2)cc1 returned Cruzain Triton 5.4% and Cruzain inh noDet 25.1µM*.
Screening N=C(N)SCCSC(=N)N returned Cruzain Triton 3.1% and Cruzain inh noDet 0.9%.
`CCOC(=O)c1c(NC(=O)CS(=O)(=O)c2ccc(C)cc2)sc2c1CCCCC2` gave Cruzain Triton -7.6% and Cruzain inh noDet 3.98µM*.
For O=C(Cn1c(=O)nc(-c2ccccc2)c2ccccc21)NCCc1ccccc1 the results were Cruzain Triton -1.8% and Cruzain inh noDet 0.8%.
For Cc1cc(C)cc(OCC(=O)Nc2ccc(N3CCCC3)cc2)c1 the results were Cruzain Triton inconclusive and Cruzain inh noDet 3.98µM*.
Screening Cc1oc2ccc(OCc3ccc(F)cc3)cc2c1C(=O)O returned Cruzain Triton -3.5% and Cruzain inh noDet -11.6%.
Screening O=C(Nc1ccc(/C=C/c2nc3ccccc3o2)cc1)c1cccc(C(F)(F)F)c1 returned Cruzain Triton -5.5% and Cruzain inh noDet 7.94µM*.
Cc1cc(C)c(/C=C/c2onc(C)c2S(=O)(=O)N2CCC(C(=O)NCCc3ccccc3)CC2)c(C)c1 was read as Cruzain Triton -1.8% and Cruzain inh noDet -0.5%.
For CC/C=C\C/C=C\C/C=C\C/C=C\C/C=C\CCCC(=O)O the results were Cruzain Triton 3.9% and Cruzain inh noDet -12.9%.
For CCC/C=C/C(C)O (configuration not stated) the results were Cruzain Triton 1.2% and Cruzain inh noDet 7.1%.
For CCC(=O)N1CCc2cc(S(=O)(=O)NCCC(=O)NCc3ccc(OC)cc3)ccc21 the results were Cruzain Triton -0.7% and Cruzain inh noDet -12.7%.
CC1=C(c2ccc(C)c(C)c2)S(=O)(=O)N(Cc2ccc(C(=O)Nc3cc(F)ccc3F)cc2)C1=O was read as Cruzain Triton -0.2% and Cruzain inh noDet 3.0%.
`CCCCOc1ccc(/C=C/C(=O)Nc2ccc(C(N)=O)cc2)cc1` gave Cruzain Triton -3.0% and Cruzain inh noDet 15.8µM*.
For Clc1ccccc1-c1nc(Nc2ccccc2)nc2ccc(Br)cc12 the results were Cruzain Triton -1.2% and Cruzain inh noDet 25.1µM*.
For CCOC(=O)c1cccc(Nc2ccc3cc(S(=O)(=O)N4CCCCC4)ccc3n2)c1 the results were Cruzain Triton -3.9% and Cruzain inh noDet 25.1µM*.
Screening CCC1CCCCN1Cc1cn2c(-c3ccc(Br)cc3)nnc2s1 (configuration not stated) returned Cruzain Triton 1.4% and Cruzain inh noDet -1.6%.
Screening Cc1noc(C)c1-c1ccc2ncnc(NCc3ccccc3)c2c1 returned Cruzain Triton -2.8% and Cruzain inh noDet 3.3%.
For COc1ccc(CCNC(=O)CCCn2c(=O)c3ccccc3n(CC(=O)Nc3c(C)cc(C)cc3C)c2=O)cc1OC the results were Cruzain Triton -0.4% and Cruzain inh noDet 15.3%.
Screening Cc1c(Cl)cccc1-c1ccc(CNCCSc2nnnn2-c2ccccc2)o1 returned Cruzain Triton 12.6µM* and Cruzain inh noDet 7.94µM*.
`COc1ccc(C(=O)NCC(c2cccs2)S(=O)(=O)c2cccs2)cc1` (configuration not stated) gave Cruzain Triton 0.1% and Cruzain inh noDet 1.1%.
